Consider 29 molecules from the supplement of paper PMC10037445.

For assay [1], the system named is RAW-Dual. Kind of assay: NF-kB SEAP reporter activity, fold change vs agonist alone; cytotoxicity flag (confluency mask): not cytotoxic; higher = enhanced NF-kB activity. The procedure, abridged:
(§1)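 Reporter activity is given as fold change relative to agonist-alone wells. To measure it, 50 nL of library stock was pin-tooled onto RAW-Dual macrophages (50,000 cells/well, DMEM, 384-well plates), a PRR agonist followed 1 h later, and cells stayed at 37 °C, 5% CO2. Twenty hours on, supernatant was assayed for IRF (QuantiLuc luminescence) and NF-κB (QuantiBlue, 620 nm absorbance), and wells under 70% of agonist-control IncuCyte confluency in both mask sets were marked cytotoxic.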

In assay [2] the test system is RAW-Dual. Kind of assay: NF-kB SEAP reporter activity, fold change vs agonist alone; higher = enhanced NF-kB activity. The procedure, abridged:
as §1

Assay [3] concerns RAW-Dual. The assay is described as follows: NF-kB SEAP reporter activity, fold change vs agonist alone; cytotoxicity flag (confluency mask): cytotoxic (confluency <70% of control); higher = enhanced NF-kB activity. The procedure, abridged: as §1
Setting [4] is: agonist: ODN 1826 (TLR9) 0.5 ug/mL.
Where [5] appears, read: agonist: Pam2CSK4 (TLR2/6) 0.1 ug/mL.
[6] abbreviates: agonist: Pam3CSK4 (TLR2/1) 0.1 ug/mL.
[7] abbreviates: library stock concentration (final ~1000-fold dilution): 10 mM, cytotoxicity flag (confluency mask): not cytotoxic, agonist: Imiquimod (TLR7) […].
Setting [8] is: library stock concentration (final ~1000-fold dilution): 10 mM, cytotoxicity flag (confluency mask): not cytotoxic, agonist: MPLA (TLR4) […].

In all, about 2,900 compounds were measured (“NF-kB SEAP reporter activity, fold change vs agonist alone”: median about 0.99, highest 2% from about 2.6 on). The list comes from a sample in which the highest values are over-represented; it also holds similar structures and randomly drawn compounds.

Consider `CCN(CC)CCNC(=O)c1c(C)[nH]c(/C=C2\C(=O)Nc3ccc(F)cc32)c1C.O=C(O)CC(O)C(=O)O` (library stock concentration (final ~1000-fold dilution): 10 mM), for which the “NF-kB SEAP reporter activity” value with RAW-Dual [1] (agonist: LPS (TLR4) 0.1 ug/mL) worked out at 0.295; in the assay on RAW-Dual [1] (setting [4]), 0.21; in the assay with RAW-Dual [1] (setting [5]) it was 0.27; with RAW-Dual [1] (setting [6]), 0.317.
On to `Cc1nn(CC(F)(F)F)cc1Nc1ncc(Br)c(NCc2ccc(S(N)(=O)=O)cc2)n1`, for which the figures for the “NF-kB SEAP reporter activity” value in the assay with RAW-Dual [2] (setting [7]) and in the assay on RAW-Dual [2] (setting [8]) were 1.38 and 1.33, respectively.
Take `Cc1nn(CC(F)(F)F)cc1Nc1ncc(Br)c(NCc2ccc(S(N)(=O)=O)cc2)n1` (library stock concentration (final ~1000-fold dilution): 10 mM): the “NF-kB SEAP reporter activity” value stood at 0.744 in the assay with RAW-Dual [1] (agonist: LPS (TLR4) 0.1 ug/mL), 1.28 in the assay on RAW-Dual [1] (setting [4]), 1.17 in the assay on RAW-Dual [1] (setting [5]) and 1.54 in the assay on RAW-Dual [1] (setting [6]).
As for `CSCC(N)C(=O)O` (stereo not drawn), the “NF-kB SEAP reporter activity” value in the assay on RAW-Dual [2] (setting [7]) is 0.816; with RAW-Dual [2] (setting [8]), 0.97.
Consider `CSCC(N)C(=O)O` (stereo not drawn) (library stock concentration (final ~1000-fold dilution): 10 mM), for which the “NF-kB SEAP reporter activity” value in the assay with RAW-Dual [1] (agonist: LPS (TLR4) 0.1 ug/mL) is 1.3; with RAW-Dual [1] (setting [4]), 1.03; in the assay on RAW-Dual [1] (setting [5]), 1.12; in the assay on RAW-Dual [1] (setting [6]), 1.08.
Take `O=C(/C=C/c1cccnc1)c1ccncc1`: the “NF-kB SEAP reporter activity” value amounted to 0.871 in the assay with RAW-Dual [2] (setting [7]) and 0.953 in the assay with RAW-Dual [2] (setting [8]).
Take `Nc1ccc(F)cc1NC(=O)c1ccc(CNC(=O)/C=C/c2cccnc2)cc1`: the “NF-kB SEAP reporter activity” value in the assay on RAW-Dual [2] (setting [7]) was determined as 1.65; in the assay with RAW-Dual [2] (setting [8]), 1.89.
Take `Nc1ccc(F)cc1NC(=O)c1ccc(CNC(=O)/C=C/c2cccnc2)cc1` (library stock concentration (final ~1000-fold dilution): 10 mM): the “NF-kB SEAP reporter activity” value amounted to 3.7 with RAW-Dual [1] (agonist: LPS (TLR4) 0.1 ug/mL), 3.18 in the assay with RAW-Dual [1] (setting [4]), 0.749 with RAW-Dual [1] (setting [5]) and 1.53 with RAW-Dual [1] (setting [6]).
The corresponding values for `O=C(/C=C/c1cccnc1)c1ccncc1` (library stock concentration (final ~1000-fold dilution): 10 mM) are 1.03, 0.938, 1.21 and 1.05.
Turning to `O=C(/C=C/c1cccnc1)NCCCCC1CCN(C(=O)c2ccccc2)CC1`, the “NF-kB SEAP reporter activity” value amounted to 1.06 in the assay on RAW-Dual [2] (setting [7]) and 0.719 in the assay on RAW-Dual [2] (setting [8]).
For `O=C(/C=C/c1cccnc1)NCCCCC1CCN(C(=O)c2ccccc2)CC1` (library stock concentration (final ~1000-fold dilution): 10 mM), the “NF-kB SEAP reporter activity” value worked out at 0.56 in the assay on RAW-Dual [1] (agonist: LPS (TLR4) 0.1 ug/mL), 1.07 in the assay with RAW-Dual [1] (setting [4]), 0.67 with RAW-Dual [1] (setting [5]) and 0.537 in the assay with RAW-Dual [1] (setting [6]).
Consider `COc1ccc(C2OCC3C(c4cc(OC)c(OC)c(OC)c4)OCC23)cc1OC` (stereo not drawn), for which the figures for the “NF-kB SEAP reporter activity” value with RAW-Dual [2] (setting [7]) and in the assay on RAW-Dual [2] (setting [8]) were 0.813 and 1.03, respectively.
Turning to `COc1ccc(C2OCC3C(c4cc(OC)c(OC)c(OC)c4)OCC23)cc1OC` (stereo not drawn) (library stock concentration (final ~1000-fold dilution): 10 mM), the “NF-kB SEAP reporter activity” value with RAW-Dual [1] (agonist: LPS (TLR4) 0.1 ug/mL) came to 1.2; in the assay on RAW-Dual [1] (setting [4]), 1; in the assay on RAW-Dual [1] (setting [5]), 1.01; in the assay on RAW-Dual [1] (setting [6]) it was 1.71.
In the case of `O=C1c2cccc3c2C(CCC3)CN1C1CN2CCC1CC2` (stereo not drawn), the “NF-kB SEAP reporter activity” value in the assay with RAW-Dual [2] (setting [7]) came out at 0.886; in the assay on RAW-Dual [2] (setting [8]), 1.17.
Consider `O=C1c2cccc3c2C(CCC3)CN1C1CN2CCC1CC2` (stereo not drawn) (library stock concentration (final ~1000-fold dilution): 10 mM), for which the “NF-kB SEAP reporter activity” value with RAW-Dual [1] (agonist: LPS (TLR4) 0.1 ug/mL) stood at 1.5; with RAW-Dual [1] (setting [4]) it was 0.937; in the assay with RAW-Dual [1] (setting [5]) it was 0.587; in the assay on RAW-Dual [1] (setting [6]) it was 0.339.
As to `COc1ccc(-c2nc(N3CCOCC3)c3sc(CN(C)c4ncc(C(=O)NO)cn4)cc3n2)cn1` (library stock concentration (final ~1000-fold dilution): 10 mM), the “NF-kB SEAP reporter activity” value in the assay with RAW-Dual [3] (agonist: LPS (TLR4) 0.1 ug/mL) was 4.34; with RAW-Dual [3] (setting [4]) it was 2.1; in the assay with RAW-Dual [3] (setting [5]), 1.3; with RAW-Dual [3] (setting [6]), 1.6.
On to `COc1ccc(-c2nc(N3CCOCC3)c3sc(CN(C)c4ncc(C(=O)NO)cn4)cc3n2)cn1`, for which the “NF-kB SEAP reporter activity” value with RAW-Dual [2] (library stock concentration (final ~1000-fold dilution): 10 mM, cytotoxicity flag (confluency mask): cytotoxic (confluency <70% of control), agonist: Imiquimod (TLR7) […]) came out at 2.88; with RAW-Dual [2] (library stock concentration (final ~1000-fold dilution): 10 mM, cytotoxicity flag (confluency mask): cytotoxic (confluency <70% of control), agonist: MPLA (TLR4) […]), 2.66.
Take `COC1(c2sc3c(N4CCOCC4)nc(-c4cnc(N)nc4)nc3c2C)COC1`: the “NF-kB SEAP reporter activity” value in the assay on RAW-Dual [2] (setting [7]) turned out to be 0.913; in the assay on RAW-Dual [2] (setting [8]) it was 1.05.
As for `COC1(c2sc3c(N4CCOCC4)nc(-c4cnc(N)nc4)nc3c2C)COC1` (library stock concentration (final ~1000-fold dilution): 10 mM), the “NF-kB SEAP reporter activity” value with RAW-Dual [1] (agonist: LPS (TLR4) 0.1 ug/mL) is 1.46; in the assay with RAW-Dual [1] (setting [4]), 0.707; with RAW-Dual [1] (setting [5]), 0.459; in the assay on RAW-Dual [1] (setting [6]), 0.608.
The matching figures for `Cc1c(CN2CCN(C(=O)C(C)O)CC2)sc2c(N3CCOCC3)nc(-c3cnc(N)nc3)nc12` (stereo not drawn) (library stock concentration (final ~1000-fold dilution): 10 mM): 1.32, 0.763, 0.412 and 0.661.
For `Cc1c(CN2CCN(C(=O)C(C)O)CC2)sc2c(N3CCOCC3)nc(-c3cnc(N)nc3)nc12` (stereo not drawn), the “NF-kB SEAP reporter activity” value in the assay on RAW-Dual [2] (setting [7]) was found to be 1; in the assay on RAW-Dual [2] (setting [8]), 1.08.
Regarding `CC(C)(CNC(=O)c1cccc(-c2noc(C(F)(F)F)n2)c1)c1coc(-c2ccccc2)n1` (library stock concentration (final ~1000-fold dilution): 10 mM), the “NF-kB SEAP reporter activity” value with RAW-Dual [1] (agonist: LPS (TLR4) 0.1 ug/mL) is 1.03; with RAW-Dual [1] (setting [4]) it was 1.03; in the assay on RAW-Dual [1] (setting [5]) it was 0.625; with RAW-Dual [1] (setting [6]), 0.745.
`CC(C)(CNC(=O)c1cccc(-c2noc(C(F)(F)F)n2)c1)c1coc(-c2ccccc2)n1`: the entries for the “NF-kB SEAP reporter activity” value in the assay on RAW-Dual [2] (setting [7]) and in the assay on RAW-Dual [2] (setting [8]) were 0.959 and 1.09, respectively.
`Nc1ccn(C2OC(CO)C(O)C2O)c(=O)n1` (stereo not drawn): the “NF-kB SEAP reporter activity” value in the assay with RAW-Dual [2] (library stock concentration (final ~1000-fold dilution): 10 mM water, cytotoxicity flag (confluency mask): not cytotoxic, agonist: Imiquimod (TLR7) […]) worked out at 1.46; in the assay with RAW-Dual [2] (library stock concentration (final ~1000-fold dilution): 10 mM water, cytotoxicity flag (confluency mask): not cytotoxic, agonist: MPLA (TLR4) […]), 1.33.
With `Nc1ncn(C2OC(CO)C(O)C2O)c(=O)n1` (stereo not drawn), the figures for the “NF-kB SEAP reporter activity” value in the assay on RAW-Dual [2] (setting [7]) and in the assay with RAW-Dual [2] (setting [8]) were 2.59 and 2.47, respectively.
Take `Nc1ncn(C2CC(O)C(CO)O2)c(=O)n1` (stereo not drawn) (library stock concentration (final ~1000-fold dilution): 10 mM): the “NF-kB SEAP reporter activity” value in the assay with RAW-Dual [1] (agonist: LPS (TLR4) 0.1 ug/mL) worked out at 1.55; with RAW-Dual [1] (setting [4]) it was 1.41; in the assay with RAW-Dual [1] (setting [5]), 1.14; in the assay with RAW-Dual [1] (setting [6]) it was 1.26.
The matching figures for `Nc1ncn(C2OC(CO)C(O)C2O)c(=O)n1` (stereo not drawn) (library stock concentration (final ~1000-fold dilution): 10 mM): 1.06, 1.91, 0.631 and 0.71.
Regarding `Nc1ncn(C2CC(O)C(CO)O2)c(=O)n1` (stereo not drawn), the results for the “NF-kB SEAP reporter activity” value in the assay with RAW-Dual [2] (setting [7]) and in the assay on RAW-Dual [2] (setting [8]) were 1.58 and 1.38, respectively.
As to `Nc1ccn(C2OC(CO)C(O)C2O)c(=O)n1` (stereo not drawn) (library stock concentration (final ~1000-fold dilution): 10 mM water), the “NF-kB SEAP reporter activity” value in the assay on RAW-Dual [1] (agonist: LPS (TLR4) 0.1 ug/mL) worked out at 1.92; in the assay with RAW-Dual [1] (setting [4]), 1.7; in the assay with RAW-Dual [1] (setting [5]), 1.85; in the assay with RAW-Dual [1] (setting [6]), 1.83.
